In paper PMC9838217, “Structure of SALL4 zinc finger domain reveals link between AT-rich DNA binding and Okihiro syndrome”:
Substitutions are numbered along the chain they refer to.

Legend:
[1] = molecular target: T1, SALL4 ZFC4 R900W (HT-SELEX) (Mus musculus, UniProt Q8BX22 870-940, R900W); assay: HT-SELEX; high values mean tight binding; details: protein: recombinant; vector His6-GST; dsDNA, one strand shown
T1 sequence: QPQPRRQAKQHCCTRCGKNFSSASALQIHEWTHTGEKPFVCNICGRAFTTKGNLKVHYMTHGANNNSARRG
Summary of the method: (§1)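 Each canonical k-mer's binding signal is its read fraction expressed as fold change over the initial random library. Reads came from MiSeq sequencing, scanned for 6-mers, after up to 6 triplicate cycles in which purified recombinant mouse SALL4 zinc finger cluster 4 (residues 870–940, 1 µg) bound library DNA (1.5 µg first cycle, 200 ng later) in 100 µl of 10 mM Tris–HCl pH 7.5, 50 mM NaCl, poly(dI-dC), DTT for 10 min at room temperature. Complexes were then Ni2+ bead-captured, washed, PCR-amplified and reselected.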

[2] = molecular target: T2, SALL4 ZFC4 G921D (HT-SELEX) (Mus musculus, UniProt Q8BX22 870-940, G921D); assay: HT-SELEX; high values mean tight binding; details: protein: recombinant; vector His6-GST; dsDNA, one strand shown
T2 sequence: T1 sequence with W31R, G52D
Summary of the method: as §1

GCGTCC was tested, and the binding signal [1] was 0.152 ± 0.014 fold-change vs cycle 0 and the binding signal [2] was 0.258 ± 0.0705 fold-change vs cycle 0.

Sequence GAGGGC has a binding signal [1] of 0.201 ± 0.0133 fold-change vs cycle 0 and a binding signal [2] of 0.323 ± 0.085 fold-change vs cycle 0.

Sequence CAGCGA has a binding signal [1] of 0.275 ± 0.0083 fold-change vs cycle 0 and a binding signal [2] of 0.404 ± 0.0764 fold-change vs cycle 0.

In the case of CAGGCG, the binding signal [1] is reported as 0.129 ± 0.00318 fold-change vs cycle 0 and the binding signal [2] is reported as 0.24 ± 0.0647 fold-change vs cycle 0.

Work on AGACGC yielded a binding signal [1] of 0.274 ± 0.0116 fold-change vs cycle 0 and a binding signal [2] of 0.405 ± 0.0774 fold-change vs cycle 0.

Work on ATGGCG yielded a binding signal [1] of 0.236 ± 0.0151 fold-change vs cycle 0 and a binding signal [2] of 0.371 ± 0.0568 fold-change vs cycle 0.

CTACGC was tested, and the binding signal [1] was 0.278 ± 0.0143 fold-change vs cycle 0 and the binding signal [2] was 0.414 ± 0.0855 fold-change vs cycle 0.

CTGCCC was tested, and the binding signal [1] was 0.166 ± 0.00951 fold-change vs cycle 0 and the binding signal [2] was 0.291 ± 0.0763 fold-change vs cycle 0.

CCGAGC was tested, and the binding signal [1] was 0.158 ± 0.00799 fold-change vs cycle 0 and the binding signal [2] was 0.273 ± 0.0808 fold-change vs cycle 0.

CCGCTC showed a binding signal [1] of 0.151 ± 0.0178 fold-change vs cycle 0 and a binding signal [2] of 0.273 ± 0.0659 fold-change vs cycle 0.

For AGGCCC, the binding signal [1] was 0.169 ± 0.00192 fold-change vs cycle 0 and the binding signal [2] was 0.296 ± 0.0789 fold-change vs cycle 0.

With AGTGCG the binding signal [1] was 0.276 ± 0.0168 fold-change vs cycle 0 and the binding signal [2] was 0.407 ± 0.068 fold-change vs cycle 0.

With CGCAAC the binding signal [1] was 0.251 ± 0.0146 fold-change vs cycle 0 and the binding signal [2] was 0.378 ± 0.0552 fold-change vs cycle 0.

Work on GCACGA yielded a binding signal [1] of 0.281 ± 0.0197 fold-change vs cycle 0 and a binding signal [2] of 0.432 ± 0.0801 fold-change vs cycle 0.

CGCGCA showed a binding signal [1] of 0.0534 ± 0.00681 fold-change vs cycle 0 and a binding signal [2] of 0.139 ± 0.0597 fold-change vs cycle 0.

TCGCGA gave a binding signal [1] of 0.248 ± 0.0259 fold-change vs cycle 0 and a binding signal [2] of 0.374 ± 0.0699 fold-change vs cycle 0.

Work on CGAAGC yielded a binding signal [1] of 0.325 ± 0.00517 fold-change vs cycle 0 and a binding signal [2] of 0.474 ± 0.0622 fold-change vs cycle 0.

Work on GCCACC yielded a binding signal [1] of 0.153 ± 0.0112 fold-change vs cycle 0 and a binding signal [2] of 0.282 ± 0.0759 fold-change vs cycle 0.

ACCATA was tested, and the binding signal [1] was 1.42 ± 0.0261 fold-change vs cycle 0 and the binding signal [2] was 1.36 ± 0.0475 fold-change vs cycle 0.

CGGGGC gave a binding signal [1] of 0.0617 ± 0.00701 fold-change vs cycle 0 and a binding signal [2] of 0.163 ± 0.0639 fold-change vs cycle 0.

ACTATG showed a binding signal [1] of 1.37 ± 0.0399 fold-change vs cycle 0 and a binding signal [2] of 1.34 ± 0.0843 fold-change vs cycle 0.

Work on CCGCTA yielded a binding signal [1] of 0.299 ± 0.0278 fold-change vs cycle 0 and a binding signal [2] of 0.434 ± 0.0518 fold-change vs cycle 0.

CAGCCC gave a binding signal [1] of 0.16 ± 0.0179 fold-change vs cycle 0 and a binding signal [2] of 0.287 ± 0.0742 fold-change vs cycle 0.

For CGCCAA, the binding signal [1] was 0.185 ± 0.0197 fold-change vs cycle 0 and the binding signal [2] was 0.316 ± 0.0834 fold-change vs cycle 0.

In the case of CACCGG, the binding signal [1] is reported as 0.216 ± 0.0195 fold-change vs cycle 0 and the binding signal [2] is reported as 0.331 ± 0.0683 fold-change vs cycle 0.

With AGCGTC the binding signal [1] was 0.301 ± 0.0204 fold-change vs cycle 0 and the binding signal [2] was 0.444 ± 0.0717 fold-change vs cycle 0.

In the case of CTGTGC, the binding signal [1] is reported as 0.34 ± 0.0263 fold-change vs cycle 0 and the binding signal [2] is reported as 0.471 ± 0.046 fold-change vs cycle 0.

For CGCATC, the binding signal [1] was 0.304 ± 0.00796 fold-change vs cycle 0 and the binding signal [2] was 0.441 ± 0.0726 fold-change vs cycle 0.

Sequence AACGCG has a binding signal [1] of 0.226 ± 0.0175 fold-change vs cycle 0 and a binding signal [2] of 0.329 ± 0.0589 fold-change vs cycle 0.

CCCGCG was tested, and the binding signal [1] was 0.0543 ± 0.006 fold-change vs cycle 0 and the binding signal [2] was 0.134 ± 0.057 fold-change vs cycle 0.

For CGGACC, the binding signal [1] was 0.198 ± 0.0105 fold-change vs cycle 0 and the binding signal [2] was 0.315 ± 0.0637 fold-change vs cycle 0.

In the case of CCCCGG, the binding signal [1] is reported as 0.118 ± 0.0064 fold-change vs cycle 0 and the binding signal [2] is reported as 0.224 ± 0.0627 fold-change vs cycle 0.

Work on CTCCGC yielded a binding signal [1] of 0.169 ± 0.0169 fold-change vs cycle 0 and a binding signal [2] of 0.271 ± 0.0458 fold-change vs cycle 0.

CGCGGA gave a binding signal [1] of 0.105 ± 0.00959 fold-change vs cycle 0 and a binding signal [2] of 0.199 ± 0.0519 fold-change vs cycle 0.

Sequence CACCCC has a binding signal [1] of 0.309 ± 0.0175 fold-change vs cycle 0 and a binding signal [2] of 0.407 ± 0.058 fold-change vs cycle 0.

For CAAGCC, the binding signal [1] was 0.349 ± 0.0256 fold-change vs cycle 0 and the binding signal [2] was 0.491 ± 0.0577 fold-change vs cycle 0.

In the case of GCGCAC, the binding signal [1] is reported as 0.0689 ± 0.0069 fold-change vs cycle 0 and the binding signal [2] is reported as 0.167 ± 0.0842 fold-change vs cycle 0.

For GCCAAC, the binding signal [1] was 0.279 ± 0.0168 fold-change vs cycle 0 and the binding signal [2] was 0.415 ± 0.0905 fold-change vs cycle 0.

ATGGGC gave a binding signal [1] of 0.3096 ± 0.00283 fold-change vs cycle 0 and a binding signal [2] of 0.446 ± 0.0581 fold-change vs cycle 0.

TCCGCA was tested, and the binding signal [1] was 0.269 ± 0.0199 fold-change vs cycle 0 and the binding signal [2] was 0.408 ± 0.0556 fold-change vs cycle 0.

With ACCGGC the binding signal [1] was 0.106 ± 0.00697 fold-change vs cycle 0 and the binding signal [2] was 0.227 ± 0.0683 fold-change vs cycle 0.

GCTCCC showed a binding signal [1] of 0.239 ± 0.0043 fold-change vs cycle 0 and a binding signal [2] of 0.357 ± 0.0785 fold-change vs cycle 0.

CCCCAG showed a binding signal [1] of 0.289 ± 0.0372 fold-change vs cycle 0 and a binding signal [2] of 0.38 ± 0.0427 fold-change vs cycle 0.

With CCGTCC the binding signal [1] was 0.206 ± 0.0173 fold-change vs cycle 0 and the binding signal [2] was 0.337 ± 0.0624 fold-change vs cycle 0.

For CGGCAG, the binding signal [1] was 0.106 ± 0.00823 fold-change vs cycle 0 and the binding signal [2] was 0.214 ± 0.0627 fold-change vs cycle 0.

In the case of AGCGCA, the binding signal [1] is reported as 0.18 ± 0.00997 fold-change vs cycle 0 and the binding signal [2] is reported as 0.305 ± 0.097 fold-change vs cycle 0.

In the case of AGCGCC, the binding signal [1] is reported as 0.0655 ± 0.00477 fold-change vs cycle 0 and the binding signal [2] is reported as 0.179 ± 0.0733 fold-change vs cycle 0.

GTGTTA gave a binding signal [1] of 1.37 ± 0.0667 fold-change vs cycle 0 and a binding signal [2] of 1.31 ± 0.0659 fold-change vs cycle 0.

Sequence GGGCTA has a binding signal [1] of 0.35 ± 0.0254 fold-change vs cycle 0 and a binding signal [2] of 0.487 ± 0.0896 fold-change vs cycle 0.

With GCGGCC the binding signal [1] was 0.0274 ± 0.00551 fold-change vs cycle 0 and the binding signal [2] was 0.107 ± 0.0539 fold-change vs cycle 0.

CCGCGG was tested, and the binding signal [1] was 0.0426 ± 0.00565 fold-change vs cycle 0 and the binding signal [2] was 0.128 ± 0.0621 fold-change vs cycle 0.

GGGGCA gave a binding signal [1] of 0.178 ± 0.00946 fold-change vs cycle 0 and a binding signal [2] of 0.291 ± 0.0681 fold-change vs cycle 0.

With CCCGGA the binding signal [1] was 0.231 ± 0.0171 fold-change vs cycle 0 and the binding signal [2] was 0.334 ± 0.0568 fold-change vs cycle 0.

Sequence GGGCAC has a binding signal [1] of 0.144 ± 0.00697 fold-change vs cycle 0 and a binding signal [2] of 0.281 ± 0.0804 fold-change vs cycle 0.

Sequence AGCTCG has a binding signal [1] of 0.347 ± 0.0155 fold-change vs cycle 0 and a binding signal [2] of 0.487 ± 0.0527 fold-change vs cycle 0.

ACGCTC showed a binding signal [1] of 0.345 ± 0.00842 fold-change vs cycle 0 and a binding signal [2] of 0.503 ± 0.071 fold-change vs cycle 0.

Sequence CGCACA has a binding signal [1] of 0.229 ± 0.0112 fold-change vs cycle 0 and a binding signal [2] of 0.353 ± 0.0588 fold-change vs cycle 0.
